# Only a selection was taken, and hits are over-represented in it overall.
# Giardia FBPA inh – Giardia lamblia aldolase inhibition; purified Giardia FBPA; Potency, µM (titrated, usually from 59.6 µM), actives largely listed as inhibitors; 0.71% of 290,000 active; AID 2451; also: nearly all actives have a fitted effect of over 55% in size
#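 Giardia FBPA (40 nM reagent) was preincubated 10 min at RT with compound (up to 57.5 uM final), then substrate plus GAPDH/TPI/NAD/arsenate coupling system with diaphorase/resazurin was added; resorufin fluorescence (525/598 nm) was read after 20 min.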
# LmPK inhibitor – blocks Leishmania mexicana pyruvate kinase activity; Potency, µM (series often up to 57.5 µM), usual class: inhibitors; Q27686; 0.37% of 290,000 active; purified LmPK, Kinase-Glo ATP luminescence, 1 h
# Target sequence (Q27686 whole entry, looked up): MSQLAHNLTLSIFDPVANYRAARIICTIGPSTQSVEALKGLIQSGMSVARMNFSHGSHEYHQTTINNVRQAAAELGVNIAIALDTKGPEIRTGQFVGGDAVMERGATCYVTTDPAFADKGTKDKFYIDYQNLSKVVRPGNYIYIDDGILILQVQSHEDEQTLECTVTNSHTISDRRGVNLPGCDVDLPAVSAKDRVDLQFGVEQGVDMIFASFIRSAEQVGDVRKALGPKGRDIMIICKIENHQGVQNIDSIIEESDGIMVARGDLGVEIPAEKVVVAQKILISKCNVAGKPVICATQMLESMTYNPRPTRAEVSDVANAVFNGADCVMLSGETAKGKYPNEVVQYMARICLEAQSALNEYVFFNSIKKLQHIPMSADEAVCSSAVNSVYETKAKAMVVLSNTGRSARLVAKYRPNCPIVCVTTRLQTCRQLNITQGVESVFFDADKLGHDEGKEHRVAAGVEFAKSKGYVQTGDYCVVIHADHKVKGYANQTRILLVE
#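 In 50 mM imidazole pH 7.2 with 7 mM MgCl2, LmPK (0.1 nM) turned over PEP (0.5 mM) and ADP (0.1 mM) for 1 h at room temperature. Luciferase read-out of ATP.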
# Sm TGR block – S. mansoni TGR enzyme inhibition. purified TGR, DTNB reduction, TNB absorbance 405 nm. AID 485364. 3% of 360,000 active. Potency, µM (highest dose often 114 µM), usual class: inhibitors; also: nearly all actives have a fitted effect of over 60% in size
#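 TGR 20 nM + NADPH 100 uM (dispensed conc.), cpd preinc 15 min RT; start with NADPH (500 uM addition) then DTNB (15 mM addition). Kinetic TNB absorbance, 405 nm filter. Four-parameter Hill fit across titration.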
# Cycloheximide cs – counter-screen for Shiga toxin inhibitors: cycloheximide protein synthesis inhibition | cell reporter, cycloheximide protein synthesis inhibition counterscreen | max response, % | 12% of 300,000 active; in the data active = max response mostly above about 13%, no sharp cut-off; inactive = mostly below about 14%; also: read at 38.3 µM for the half of the compounds with a filed dose
# TbPYK inhibitor – blocks Trypanosoma brucei pyruvate kinase; Q57TT1; TbPYK enzyme, Kinase-Glo Plus ATP luminescence, 45 min; Potency, µM (top dose mostly 76.8 µM), hits mostly inhibitors; 0.12% of 410,000 active; AID 624173; also: nearly all actives have a fitted effect of over 50% in size
#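 Screened from lowest to highest concentration, compounds were pinned into TbPYK/substrate mixtures, and ADP (130 uM final) was added. Plates sat at room temperature for 45 min prior to Kinase-Glo Plus detection by luminescence.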
# Shiga inhibitor – inhibitors of Shiga toxin in Vero cells. AID 2315. Vero cells, Shiga toxin protein synthesis inhibition reporter. 9.2% of 290,000 active. inhibition, % at 38.7 µM; in the data active = inhibition mostly above about 28%, no sharp cut-off; inactive = mostly below about 43%
# Numbers stand for hits; – = inactive; ? = inconclusive; · = no result given. Unless noted, calls follow the shape of the dose curve; as a rule, active = well fitted curve in the direction sought with a large enough effect; inconclusive = small, poorly fitted or top-dose-only effect, or another doubt; inactive = no such curve, though single readings can be large; an effect the other way counts as inactive or inconclusive.
SMILES,Giardia FBPA inh,LmPK inhibitor,Sm TGR block,Cycloheximide cs,TbPYK inhibitor,Shiga inhibitor
CC(C)c1ccc(C(O)c2cnc(C(C)C)n2C)cc1 (stereo not drawn),–,–,–,36.2,–,47.2
Cc1ccnc(NC(=O)CNC(=O)c2ccc3c(c2)OCO3)c1,·,–,–,26.1,–,45.0
COC(=O)c1n[nH]n(-c2ccccc2)c1=O,·,·,–,·,–,·
CCOC(=O)c1ccc(NC(=O)CN2CCN(C(=O)c3ccco3)CC2)cc1,·,–,?,–,–,–
C/C=C/c1ccc(OCCOCCOc2cccc3cccnc23)c(OC)c1,–,–,–,–,–,–
Cc1cccc(N2CCN(C(=O)CCCOc3ccccc3)CC2)c1C,–,–,–,64,–,134
COc1cccc(NC(=O)C(c2ccccc2)N2CCN(CC(=O)N3CCOCC3)CC2)c1 (stereo not drawn),·,·,–,·,–,·
COC(=O)CSc1nc2ncccc2[nH]1,–,–,–,–,–,–
CCCOc1ccc(N2C(=O)C3ON(c4ccccc4)C(CCC)C3C2=O)cc1 (stereo not drawn),–,–,22.4µM,–,–,–
COC(=O)C1=C[C@@H](C(=O)OC)C2C3=C(C(=O)[C@]2(C)NC(=O)c2ccccc2)[C@H](C)n2c(=O)n(C)c(=O)n2[C@@H]3C1 (stereo partly drawn),–,·,·,–,·,–
O=C(Nc1cccc2c1CCCC2)c1ccccc1F,–,–,–,22,–,–
Cc1cc(NS(=O)(=O)c2ccc(NC(NC(=O)C(C(F)(F)F)C(F)(F)F)(C(F)(F)F)C(F)(F)F)cc2)no1,–,–,12.6µM,–,–,–
COc1ccc2c(c1)cc(C(O)c1ccccn1)n2S(=O)(=O)c1ccccc1 (stereo not drawn),–,–,–,19.4,–,41.0
CCOc1ccccc1/C=C(/NC(=O)c1ccccc1)C(=O)NCC(=O)O,–,–,–,–,–,–
CC(C)C(=O)Nc1ccc2nc(SCCOc3ccccc3)sc2c1,·,·,–,·,–,·
CC[C@H](C)[C@H](NC(=O)[C@H](CCC(=O)O)NC(=O)[C@@H](N)CO)C(=O)N[C@@H](CCC(N)=O)C(=O)N[C@@H](CC(C)C)C(=O)N[C@@H](CCSC)C(=O)N[C@@H](Cc1cnc[nH]1)C(=O)N[C@@H](CC(N)=O)C(=O)N[C@@H](CC(C)C)C(=O)NCC(=O)N[C@@H](CCCCN)C(=O)N[C@@H](Cc1cnc[nH]1)C(=O)N[C@@H](CC(C)C)C(=O)N[C@@H](C)C(=O)N[C@@H](CO)C(=O)N[C@H](C(=O)N[C@@H](CCC(=O)O)C(=O)N[C@@H](CCCNC(=N)N)C(=O)N[C@@H](CCSC)C(=O)N[C@@H](CCC(N)=O)C(=O)N[C@@H](Cc1c[nH]c2ccccc12)C(=O)N[C@@H](CC(C)C)C(=O)N[C@@H](CCCNC(=N)N)C(=O)N[C@@H](CCCCN)C(=O)N[C@@H](CCCCN)C(=O)N[C@@H](CC(C)C)C(=O)N[C@@H](CCC(N)=O)C(=O)N[C@@H](CC(=O)O)C(=O)N[C@H](C(=O)N[C@@H](Cc1cnc[nH]1)C(=O)N[C@@H](CC(N)=O)C(=O)N[C@@H](Cc1ccccc1)C(=O)O)C(C)C)C(C)C,–,·,·,–,·,–
Cc1ccccc1Nc1nnc(SCC(=O)c2ccc(O)cc2O)s1,–,–,–,–,–,–
CCCN1C(=O)c2cc(C(=O)O)ccc2C1O (stereo not drawn),?,–,–,–,–,–
Cc1cc(-c2nn(-c3ccccc3F)cc2CN2CCC(C(N)=O)CC2)c(C)s1,–,–,45µM,–,–,–
O=C(/C=C/c1ccccc1)NC(=S)Nc1ccc(N2CCOCC2)c(Cl)c1,–,–,–,–,–,–
Brc1ccc(-c2ccc(CNCCSc3nnnn3-c3ccccc3)o2)cc1,·,·,18µM,·,–,·
CCOc1ccc(CNC(=O)CCS(=O)(=O)c2cc3c(cc2Cl)NC(=O)CO3)cc1OC,·,·,–,·,–,·
Cc1ccc(N2C(=O)[C@@H]3C(C(=O)CCN4C(=O)c5ccccc5C4=O)=NN[C@@H]3C2=O)cc1,–,–,–,–,–,–
CCN(CC(=O)NCc1ccc(Cl)cc1)C(=O)/C=C/c1ccco1,–,–,25.1µM,–,–,–
COc1ccccc1CNC(=O)C(=O)NCC(c1ccco1)S(=O)(=O)c1ccc(C)cc1 (stereo not drawn),·,·,–,·,–,·
SMILES,Giardia FBPA inh,LmPK inhibitor,Sm TGR block,Cycloheximide cs,TbPYK inhibitor,Shiga inhibitor
Cc1ccc(C(=O)NC(Cc2cccc(F)c2)C(=O)O)cc1 (stereo not drawn),·,·,·,·,–,·
O=C(CCC(=O)N1CC2CCCN2c2ccccc21)NCc1ccc(Cl)cc1 (stereo not drawn),·,·,–,·,–,·
COC(=O)C1=C[C@@H](C(=O)OC)C2C3=C(C(=O)[C@@]2(C)NC(=O)c2ccccc2)[C@H](C)[C@@H]2C(=O)NC(=O)[C@@H]2[C@@H]3C1 (stereo partly drawn),–,·,·,–,·,–
Oc1ccc(/C=N/Nc2ncc(Cl)cc2Cl)cc1,–,–,–,50,–,111
COC(=O)c1ccc(N=Nc2ccccc2)cc1,–,–,–,32.1,–,79.4
CCOC(=O)N/N=C\c1cccc(OC)c1OC/C=C/c1ccccc1,–,–,–,–,–,34
CC(C)c1ccc(-c2nnc(SCC(=O)NC3CC3)n2C)cc1,·,–,–,13,–,37
Cc1cc2c(cc(C(=O)NCc3cccnc3)n2Cc2ccc(Cl)cc2)o1,–,–,?,–,–,–
C/C(=N\NC(=O)c1cc(C(C)(C)C)[nH]n1)C12CC3CC(CC(C3)C1)C2,–,–,–,23,–,–
CCOC(=O)C1(CC2CCCCO2)CCN(Cc2c(C)cc(C)cc2-n2cccn2)CC1 (stereo not drawn),–,–,–,–,–,–
COc1cc(OC)cc(C(=O)Nc2ccc(C(=O)Nc3ccccc3OC)cc2)c1,·,·,·,·,–,·
N#C/C(=C(/O)C(Cl)(Cl)Cl)c1nc2ccccc2[nH]1,–,–,3.98µM,12.7,–,–
COc1ccc(CC(=O)Nc2ccc(/C(C)=N\NC(=O)c3ccc(Br)o3)cc2)cc1,–,–,–,42,–,44
Cc1cccc(Cc2c(C)nc3nc(SCC(=O)NCc4ccco4)nn3c2C)c1,–,–,35µM,–,–,–
O=C(CC1C(=O)NCCN1CC1CCCCC1)NCc1ccc(F)cc1F (stereo not drawn),–,–,–,20,–,41
CCOc1ccc(N2CC(C(=O)N3CCCc4ccccc43)CC2=O)cc1 (stereo not drawn),–,–,–,31,–,64
O=C(OCc1cc([N+](=O)[O-])cc2c1OCOC2)c1ccccn1,–,–,–,33,–,–
Cc1nn(-c2ccccc2)c(N)c1N=Nc1cccnc1,–,–,–,41,–,61
Cc1ccc(CCNC(=O)C(NS(=O)(=O)c2ccc3c(c2)oc(=O)n3C)C(C)C)cc1 (stereo not drawn),·,·,–,·,–,·
Cc1ccc(CCNC(=O)c2cc3n(n2)CCCN(Cc2ccc(C)cc2)C3=O)cc1,·,·,–,·,–,·
CN(Cc1ccccc1)C(=O)C1CCN(S(=O)(=O)c2cc([N+](=O)[O-])ccc2Cl)CC1,–,–,–,–,–,–
CCN1CCN(c2cc(C)c3cc(NC(=O)/C=C/c4cccc(Cl)c4)ccc3n2)CC1,·,·,–,·,–,·
Cc1cc(C(=O)CSc2nc3ccc(Cl)cc3[nH]2)c(C)n1Cc1ccco1,·,·,·,·,–,·
COc1ccc([C@@H]2C[C@H]3CN(Cc4ccccc4OC)C(=O)[C@]34CCCN24)cc1C,–,–,–,–,–,–
COc1ccc(CNC(=O)C(=O)NCC(c2cccs2)S(=O)(=O)c2ccc(C)cc2)cc1 (stereo not drawn),·,·,40µM,·,–,·
SMILES,Giardia FBPA inh,LmPK inhibitor,Sm TGR block,Cycloheximide cs,TbPYK inhibitor,Shiga inhibitor
CC(C)CN(C[C@@H](O)[C@H](Cc1ccccc1)NC(=O)O[C@H]1CO[C@H]2OCC[C@H]21)S(=O)(=O)c1ccc(N)cc1,·,·,·,·,–,·
COCC(C)n1c(C)cc(C(=O)COC(=O)c2n[nH]c3ccccc23)c1C (stereo not drawn),–,–,–,56,–,129
COc1cc2c(cc1OC)C1C(=O)c3c(cc4c(c3O)C=CC(C)(C)O4)OC1CO2 (stereo not drawn),–,·,·,·,·,·
COc1ccc(-c2noc(CNC(=O)CCCN3C(=O)[C@H]4CC=CC[C@H]4C3=O)n2)cc1,–,–,–,18,–,–
O=C(O)c1ccc(CSCc2ccccc2Cl)o1,–,–,–,–,–,–
COCC(=O)n1nc(-c2ccccc2)nc1NCc1ccc(F)cc1,–,–,–,–,–,47.2
CCCCOc1ccc(C(=O)CCN2CCCCC2)cc1,–,–,0.316µM,–,–,–
COC(=O)c1ccc(NC(=O)CNc2ccccc2)cc1,–,–,–,36,–,61
O=C(N/N=C/C(Br)=C/c1ccccc1)c1cc(-c2ccco2)[nH]n1,–,–,·,–,–,39
